p53null 39C kill – kills p53 null cells at the nonpermissive temperature; 55,000 compounds, 0.97% hits; H1299 p53-null (neo) cells, 39C, ATPlite viability, 24 h; Potency, µM (top dose mostly 46.1 µM), most hits filed as cytotoxic; further: nearly all actives have a fitted effect of over 50% in size
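Concentration-response (up to 46 uM) was run for 24 h at the nonpermissive 39C on H1299-p53A138V or H1299-neo cells. ATP content was measured with ATPlite luminescence. AC50 values were Hill-modeled after normalizing between DMSO and 100 uM tamoxifen killing.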
p53null 32C tox – selectivity test: cytotoxicity in p53 null cells, permissive temperature; H1299-neo p53 null cells, ATP luminescence, 24 h, 32C; Potency, µM (series often up to 46.1 µM), usual class: cytotoxic; 55,000 compounds, 0.62% hits; further: nearly all actives have a fitted effect of over 55% in size
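We seeded p53-null H1299-neo cells, incubated them overnight at 37C, and added compounds across a range up to 46 uM. After 24 hours at 32C, ATP reagent was applied for 20 min at room temperature and luminescence recorded.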
S16 F2sN tox – toxic to S16 Pmp22-F2sN Schwann cells; S16 Pmp22-F2sN Schwann cells viability, CellTiter-Glo, 24 h; Potency, µM (series often up to 57.5 µM), usual class: cytotoxic; 43,000 compounds, 0.48% hits; AID 1508642; further: nearly all actives have a fitted effect of over 65% in size
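Luminescence from CellTiter-Glo, read by CCD camera after a 15 min room-temperature incubation, served as the viability signal. Reporter Schwann cells (S16 Pmp22-F2sN) had been treated with pin-transferred compounds for 24 h at 37C.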
OvCa metastasis – inhibitors of ovarian cancer cell adhesion and invasion in omental model; SKOV3ip1-GFP adhesion/invasion on 3D omental model, fluorescence; Potency, µM (series often up to 45.8 µM), hits mostly inhibitors; 46,000 compounds, 0.1% hits; AID 1963576; further: nearly all actives have a fitted effect of over 65% in size
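Primary human omental fibroblast/mesothelial 3D culture pre-formed 48 h. SKOV3ip1-GFP cells added with compounds (0.36-46 umol/L), incubated 2 h RT/16 h 37 C, fixed; GFP cells quantified at 488/509 nm.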
pS6 MEF inh – mTORC1 pathway inhibition measured by phospho-rpS6 | Tsc2-/- p53-/- MEF, phospho-rpS6 immunofluorescence/PI, 24 h | Potency, µM (doses to about 38.3 µM), usual class: inhibitors | 44,000 compounds, 0.78% hits; further: nearly all actives have a fitted effect of over 50% in size
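Read-out: phospho-S6 Alexa-488 intensity over PI intensity per well, scored as % active cells using thresholds from rapamycin (7.5 nM) and DMSO controls. Tsc2-/-, p53-/- MEFs exposed to compound for 24 h; PI cell count recorded as viability.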
PMP22 txn prim – PMP22 gene transcription modulation; 43,000 compounds, 2% hits; S16 Pmp22-F2sN Schwann cells (luciferase reporters placed in the Pmp22 gene), FLuc/NLuc coincidence luminescence, 24 h; Potency, µM (highest dose often 57.5 µM), usual class: inhibitors; active means clear falling dose curves in both reporters; inconclusive means both reporters move, but less clearly or upward; inactive means either reporter flat; the % is the NLuc reporter signal
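Reporter cells (S16 Pmp22-F2sN, 500–1,000 per well) exposed to compounds for 24 h, 37C, 5% CO2; lysis with FLuc read after 10 min, then Stop&Glo and NLuc read after 10 min.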
NLuc sat counter – counter-screen for PMP22 expression modulators: NanoLuc inhibition, saturating substrate | shares compounds with PMP22 txn prim | Potency, µM (series often up to 57.5 µM), usual class: inhibitors | Secreted NLuc enzyme (filtered S16 cell medium), Nano-Glo luminescence | 690 compounds, 4% hits
NLuc Km ctr – NanoLuc inhibition at Km substrate, PMP22 artifact check | shares compounds with PMP22 txn prim | secreted NLuc enzyme, coelenterazine luminescence, Km conditions | Potency, µM (series often up to 57.5 µM), hits mostly inhibitors | 690 compounds, 5% hits | AID 1508639
FLuc ctr PMP22 – firefly luciferase enzyme inhibition artifact for PMP22 screen; purified P. pyralis FLuc, luminescence, 10 min; Potency, µM (top dose mostly 57.5 µM), actives largely listed as inhibitors; 690 tested, under 10 active; shares compounds with PMP22 txn prim
Target sequence (P08659 whole entry, looked up): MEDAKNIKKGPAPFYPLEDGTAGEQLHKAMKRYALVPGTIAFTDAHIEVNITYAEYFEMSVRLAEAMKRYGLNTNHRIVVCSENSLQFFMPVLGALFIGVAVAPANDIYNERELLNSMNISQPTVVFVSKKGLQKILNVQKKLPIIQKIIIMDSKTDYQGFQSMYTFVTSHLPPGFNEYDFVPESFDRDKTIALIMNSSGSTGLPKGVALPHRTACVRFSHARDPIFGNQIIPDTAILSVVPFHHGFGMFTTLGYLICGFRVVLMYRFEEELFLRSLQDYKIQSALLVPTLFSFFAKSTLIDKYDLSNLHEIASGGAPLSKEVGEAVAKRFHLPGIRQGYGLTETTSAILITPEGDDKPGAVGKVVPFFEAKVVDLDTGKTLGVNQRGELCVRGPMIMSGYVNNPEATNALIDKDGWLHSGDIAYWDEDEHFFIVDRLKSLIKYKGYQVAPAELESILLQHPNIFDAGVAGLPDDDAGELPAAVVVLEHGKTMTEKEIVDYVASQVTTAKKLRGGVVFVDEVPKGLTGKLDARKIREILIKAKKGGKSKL
S16 viab conf – S16 Schwann cell cytotoxicity, confirmatory. S16 Schwann cells viability, CellTiter-Glo ATP luminescence, 24 h. Potency, µM (doses to about 57.5 µM), most hits filed as cytotoxic. shares compounds with PMP22 txn prim. AID 1508641. 690 compounds, 7% hits
PMP22 txn conf – confirmation of modulators of PMP22 gene transcription in S16 cells. shares compounds with PMP22 txn prim. S16 Schwann cells Pmp22-F2sN, dual luciferase, 24 h. Potency, µM (highest dose often 57.5 µM), hits mostly inhibitors. 690 compounds, 22% hits. AID 1508646; active means clear falling dose curves in both reporters; inconclusive means both reporters move, but less clearly or upward; inactive means either reporter flat; the % is the FLuc reporter signal
PMP22 HiBiT cnf – rat PMP22 protein level modulation, confirmatory. shares compounds with PMP22 txn prim. S16 Schwann cells Pmp22-HiBiT, luminescence, 48 h. Potency, µM (titrated, usually from 27.9 µM), usual class: inhibitors. 95 tested, under 10 active
Large screens that a line does not name were inactive (follow-up assays come after a bar, where shown). Rows were chosen to be rich in hits. Some 3.1% of all compounds tested hit in one or more screens of this group. Unless noted, the call rests on the fitted dose curve; in most records, active means well fitted curve in the direction sought with a large enough effect; inconclusive means small, poorly fitted or top-dose-only effect, or another doubt; inactive means no such curve, though single readings can be large; an effect the other way counts as inactive or inconclusive.

COc1ccc(C2Oc3nc(SC)nnc3-c3ccccc3N2C(C)=O)cc1 (stereo unspecified)	p53null 39C kill inconclusive, PMP22 txn prim inconclusive
CNC(=O)c1ccc2c(C(=Nc3cccc(CN(C)C)c3)c3ccccc3)c(O)[nH]c2c1	none (no result: p53null 39C kill, p53null 32C tox, S16 F2sN tox, pS6 MEF inh, PMP22 txn prim)
CC(=O)Nc1ccc(-c2nnc3n(CC(C)C)c(=O)c4ccccc4n23)cc1	PMP22 txn prim inconclusive | NLuc sat counter inconclusive | NLuc Km ctr inactive | FLuc ctr PMP22 inactive | S16 viab conf inactive | PMP22 txn conf inactive
Cc1[nH]c2ccccc2c1C1(O)C(=O)N(Cc2ccccc2)c2ccc(Br)cc21 (stereo unspecified)	p53null 39C kill inconclusive, pS6 MEF inh inconclusive, PMP22 txn prim 16µM | NLuc sat counter inactive | NLuc Km ctr inconclusive | FLuc ctr PMP22 inactive | S16 viab conf inconclusive | PMP22 txn conf inconclusive
CC(C)Cn1c(=O)c2ccccc2n2c(-c3ccc(Br)cc3)nnc12	none
COc1cccc(-c2noc(-c3cc4ccccc4oc3=O)n2)c1OC	none
CCn1c(=O)c2cc(C(=O)NC3CCC(C)CC3)sc2c2ccccc21 (stereo unspecified)	S16 F2sN tox inconclusive, PMP22 txn prim 17µM | NLuc sat counter inconclusive | NLuc Km ctr inactive | FLuc ctr PMP22 inactive | S16 viab conf inactive | PMP22 txn conf inactive
O=C(COc1ccc(F)cc1)Nc1ccc2nc(SCc3ccccc3)sc2c1	PMP22 txn prim 7µM | NLuc sat counter inactive | NLuc Km ctr inactive | FLuc ctr PMP22 inactive | S16 viab conf inactive | PMP22 txn conf inconclusive
Cc1ccc(S(=O)(=O)c2nnn3c2nc(NC2CCCCCC2)c2sccc23)cc1C	PMP22 txn prim 20µM | NLuc sat counter inconclusive | NLuc Km ctr inactive | FLuc ctr PMP22 inactive | S16 viab conf inactive | PMP22 txn conf 16.5µM | PMP22 HiBiT cnf inconclusive
O=C(CCS(=O)(=O)c1nc(-c2cccs2)cc(C(F)(F)F)n1)Nc1ccc(OC(F)(F)F)cc1	p53null 39C kill inconclusive, S16 F2sN tox inconclusive, PMP22 txn prim inconclusive | NLuc sat counter inactive | NLuc Km ctr inconclusive | FLuc ctr PMP22 inactive | S16 viab conf inconclusive | PMP22 txn conf 9.1µM | PMP22 HiBiT cnf inconclusive
CN(c1ncccc1CNc1nc(Nc2ccc3c(c2)CC(=O)N3)ncc1C(F)(F)F)S(C)(=O)=O	none (no result: p53null 39C kill, p53null 32C tox, S16 F2sN tox, pS6 MEF inh, PMP22 txn prim)
CCCCCOc1ccccc1CN1C(=O)C(=O)c2cc(C)ccc21	p53null 39C kill inconclusive, pS6 MEF inh inconclusive, PMP22 txn prim 14µM | NLuc sat counter inconclusive | NLuc Km ctr inconclusive | FLuc ctr PMP22 inactive | S16 viab conf inactive | PMP22 txn conf inconclusive
